The list is not random: actives were taken first. Their share in the collection is about 4.7%.
Efflux pump mplx = inhibitors of Candida efflux pumps in yeast, primary screen, S. cerevisiae, Nile Red, multiplex; S. cerevisiae Candida pump triplex; inhibition, % at 10 µM; 0.44% of 330,000 active;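 active = plate passing quality check with inhibition over a set limit, or well fluorescence over plate mean plus 4 SD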;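 also: Nile Red retained in pooled yeast measured as flow cytometry median fluorescence; 0% = buffer negative control and 100% = Enniatin B positive control; higher means more Nile Red kept so more efflux inhibition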
PABP polyA inh = PABP poly(A) RNA binding inhibitors, primary screen, biochemical, fluorescence polarization, uHTS; Polyadenylate-binding protein 1 (Homo sapiens), P11940; inhibition, % at 35 µM; 1% of 290,000 active; AID 2014, 2009;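 also: calls also rest on retests at 20 µM and on dose response follow-up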
PABP1 MLLE inh = inhibitors of PABP1 MLLE–PAM2 peptide binding, primary screen, biochemical, fluorescence polarization, FITC-PAM2, GST-MLLE. inhibition, % at 20 µM. 0.36% of 360,000 active; in the data active = inhibition above about 35%, passing the limit was not always enough;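 also: plate controls were DMSO wells with GST-MLLE for no effect and wells lacking GST-MLLE protein for full effect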
eIF4H inh = human eIF4H binding inhibitors, primary screen, translation initiation inhibitor project, biochemical, uHTS, fluorescence polarization. eIF4H fluorescence polarization binding assay. inhibition, % at 35 µM. 0.94% of 290,000 active;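 also: calls also rest on retests at 20 µM and on dose response follow-up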
ALR inh = inhibitors of human ALR sulfhydryl oxidase, primary screen, biochemical, H2O2 detection, HRP-luminol luminescence, single point; 3.8% of 290,000 active; purified ALR, DTT oxidation; inhibition, % (test concentration not listed); AID 485317, 2010;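 active = mean replicate inhibition above about 79%, with every replicate also reaching it, limit read from the data; inconclusive = only one of the two criteria met; inactive = mean below limit and not every replicate reaching it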
Target sequence (P55789 whole entry, looked up): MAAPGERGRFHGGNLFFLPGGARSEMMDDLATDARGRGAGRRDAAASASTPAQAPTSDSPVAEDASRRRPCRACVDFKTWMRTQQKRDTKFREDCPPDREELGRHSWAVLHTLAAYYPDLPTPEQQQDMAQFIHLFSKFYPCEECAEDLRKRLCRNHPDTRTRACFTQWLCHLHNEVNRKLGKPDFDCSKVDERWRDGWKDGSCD
SUMO HTRF inh = inhibitors of in vitro SUMOylation cascade, primary screen, biochemical, HTRF, uHTS; SUMO-conjugating enzyme UBC9 (Homo sapiens), P63279; HTRF SUMOylation assay, SAE1/SAE2 + UBC9; inhibition, % at 35 µM; 0.36% of 290,000 active; in the data active = inhibition above about 50%, passing the limit was not always enough; inconclusive = no clear call, values can overlap the other calls
Target sequence (P63279 whole entry, looked up): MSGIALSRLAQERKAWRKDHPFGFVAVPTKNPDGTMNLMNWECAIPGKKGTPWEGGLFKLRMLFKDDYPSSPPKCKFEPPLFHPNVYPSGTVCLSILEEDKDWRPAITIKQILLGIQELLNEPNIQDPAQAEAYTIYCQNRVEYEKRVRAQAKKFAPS
Numbers without * were called inactive; ? = inconclusive; . = not tested or not shown. Unless noted, no rule for the calls is given here.

SMILES | Efflux pump mplx | PABP polyA inh | PABP1 MLLE inh | eIF4H inh | ALR inh | SUMO HTRF inh
Cc1ccc(-n2c(N)c(C(N)=O)sc2=S)c(C)c1 | 0 | 16 | 35 | 60* | 11 | 7
CCn1nc(C)cc1Nc1ccccc1 | 0 | 0 | -11 | -7 | 61 | -8
COCc1n[nH]c(=S)n1-c1ccccc1 | 0 | -2 | 5 | 1 | 58 | 7
COc1cc(/C=C2\C(=O)NN(c3ccccc3)C2=O)ccc1OCC(N)=O | 0 | 2 | . | -4 | 96* | -6
Fc1ccc(Nc2c(-c3ccco3)nc3ccccn23)cc1 | 0 | 6 | 16 | 85 | . | 0
COc1ccc(NC(=S)N/N=C/c2ccc(F)cc2)cc1OC | 0 | -7 | 45* | -6 | 38 | -24
CC(NCc1cc(Br)ccc1OCC(N)=O)C12CC3CC(CC(C3)C1)C2 (stereo unspecified) | 0 | -7 | -2 | 9 | 1 | 16
CCc1ccccc1NC(=O)CN1CCN(CC(=O)NCc2ccc(Cl)cc2)CC1 | 0 | . | 5 | . | . | .
CC(=O)c1ccc(-c2ccc(C(=O)NC3CCCCCC3)o2)cc1 | 0 | 86 | 5 | -2 | 98* | 13
S=c1[nH]nc(-c2ccco2)n1/N=C/c1ccc(Cl)c(Cl)c1 | 0 | 9 | -56 | -4 | 31 | -36
C[C@@H]1CN([C@H](C)CO)C(=O)CCCn2cc(nn2)CO[C@H]1CN(C)C(=O)Nc1cccc(C(F)(F)F)c1 | . | . | -3 | . | . | .
O=C1NN(c2cccc(Br)c2)C(=O)/C1=C/c1ccc(-c2cc([N+](=O)[O-])ccc2O)o1 | 0 | 47 | -10 | 96* | 6 | 19
O=C1CC(N2CCc3ccccc32)C(=O)N1c1ccccc1 (stereo unspecified) | 0 | 8 | -6 | -10 | 99* | 11
C/C(=N/Nc1ccnc2cc(Cl)ccc12)c1ccc(N)cc1 | 0 | . | 3 | . | 98* | .
NC(=S)NNc1cccc2cccnc12 | 0 | ? | 28 | ? | 1 | 92*
CC(C(=O)NCC(=O)Nc1ccc(F)c(F)c1F)N1CCN(Cc2ccc(C#N)cc2)CC1 (stereo unspecified) | 0 | . | -10 | . | -3 | .
CC(C)(C)NC(=O)C1(C)CCC(=O)N1C1CC1 (stereo unspecified) | . | . | -3 | . | . | .
CON(c1nc(Cl)nc(N(C)C)n1)S(=O)(=O)c1ccc(C)cc1 | 0 | -1 | -2 | 7 | 6 | -9
C/C(=N/Nc1ccnc2cc(Cl)ccc12)c1ccc(O)cc1 | 0 | . | 2 | . | 93* | .
O=C(c1ccc(F)cc1)N1CCC(C(=O)N2CCN(S(=O)(=O)c3cccc(Cl)c3)CC2)CC1 | 0 | . | 2 | . | 0 | .
C=CCOc1ccc(/C=C\c2nc(O)c([N+](=O)[O-])c(=O)[nH]2)cc1OCC | 0 | 17 | -8 | 4 | 97* | 9
COc1ccc(-c2noc3c2-c2nc(-c4ccc(Cl)cc4)sc2CC3)cc1 | 0 | -1 | -12 | 6 | -2 | 19
O=C(CCn1cnc(-c2ccccc2)c1-c1ccccc1)N/N=C/c1ccc(O)cc1 | 0 | 8 | -2 | 3 | 89* | 16
COc1ccc(C(=O)NCc2ccc3c(c2)cc(C)n3C)cc1 | 0 | 24 | 51* | 49 | . | -14
Cc1cccc(-c2nc(=S)c3c(o2)CCCC3)c1 | 0 | 10 | 45* | -7 | ? | 18
SMILES | Efflux pump mplx | PABP polyA inh | PABP1 MLLE inh | eIF4H inh | ALR inh | SUMO HTRF inh
O=C(COC(=O)c1c2c(nc3ccccc13)/C(=C/c1ccco1)CC2)NC1CCCC1 | . | 3 | -20 | 104 | . | 71*
OC[C@@H]1CN(CCc2ccccc2)C[C@H](n2cnc3c(NCc4ccc(F)cc4)ncnc32)O1 | . | . | -8 | . | . | .
CCN(CC)c1ccc(/C=N/NS(=O)(=O)c2ccc(CNC(C)=O)cc2)cc1 | 0 | -7 | -51 | -13 | 99* | 7
CC(OC(=O)CSc1ccc([N+](=O)[O-])cc1)C(=O)NC1CC1 (stereo unspecified) | 0 | . | 42* | . | 0 | .
CCc1sc(C(=O)Nc2nc(-c3ccccn3)cs2)cc1C | 0 | . | -19 | . | 3 | .
CCCNC(=O)c1ccc(N2CCC3(CC2)CC(c2cccc(Br)c2)=NO3)c([N+](=O)[O-])c1 | 0 | -9 | 2 | -7 | . | -6
CN(C)S(=O)(=O)c1ccc(C(=O)OCC(=O)N2CC3(C)CC2CC(C)(C)C3)cc1 (stereo unspecified) | 0 | . | 3 | . | 2 | .
O=C(OCc1ccccc1F)c1cnc(Cl)c(Cl)c1 | 0 | 6 | -3 | -3 | -17 | 12
CN(C)c1ccc(NC(=O)CSc2nnc(-c3cccs3)n2Cc2ccco2)cc1 | 1 | 12 | -113 | 8 | 99* | -5
CCOC(=O)c1c(C)oc2c1c(C=NCc1ccccn1)c(O)c1ccccc12 | . | 116* | 5 | 121* | . | 46
Cc1nc([N+](=O)[O-])c(Br)n1CC(=O)c1ccc(Cl)cc1 | 0 | -1 | -22 | -4 | 97* | 9
CCOC(=O)C1=C(COC(=O)c2cc(S(=O)(=O)N3CCOCC3)ccc2F)NC(=O)NC1C (stereo unspecified) | . | . | 6 | . | . | .
O=C(NCC(c1ccco1)N1CCCC1)c1sc2ccccc2c1Cl (stereo unspecified) | 0 | 84* | -6 | 85* | -3 | 6
CC(=O)Nc1ccc2nc(-c3ccco3)[nH]c2c1 | 0 | 10 | 8 | 15 | -11 | 33
O=C(COc1ccc(C(=S)N2CCOCC2)cc1Cl)Nc1ccccc1Cl | 0 | -13 | 41* | 9 | -3 | 3
CCC(=O)NC(c1ccco1)c1cc(Cl)c2ccccc2c1O (stereo unspecified) | 0 | . | -4 | . | 58 | .
COc1ccc(CCn2c(=N)c(S(=O)(=O)c3ccc(C)cc3)cc3c(=O)n4ccccc4nc32)cc1 | 0 | 28* | 79 | ? | -4 | 17
CN(C)c1ccc(C(=O)Nc2ccc(CN3CCS(=O)(=O)CC3)cc2)cc1 | 0 | -12 | 1 | 5 | 8 | -14
N/C(=N\OC(=O)c1ccc2c(c1)OCO2)c1cccc([N+](=O)[O-])c1 | 0 | -2 | 5 | 2 | 64 | 2
CC(c1ccc(F)cc1)n1c(-c2cccs2)n[nH]c1=S (stereo unspecified) | 0 | 2 | -11 | 7 | 93* | -1
CS(=O)(=O)n1nc(OC(=O)c2cccs2)cc1N | . | 5 | 1 | 8 | 89* | -14
